Bioassay records: PubChem BioAssay, National Center for Advancing Translational Sciences (NCATS)
An excerpt weighted towards active compounds, which were near 11% of everything screened.
RORg inh – qHTS for inhibitors of ROR gamma transcriptional activity | Potency, µM (doses to about 53.6 µM), without a hit: at the top dose activity change, negative = inhibition, hits mostly inhibitors | hit rate 5.4% among 310,000 | Nuclear receptor ROR-gamma (Mus musculus), P51450 | Drosophila S2 Gal4-RORgamma UAS-luciferase reporter, 20 h; further: potency means the concentration at half of the fitted maximal effect; on the % scale 0 is the no-effect control and ±100 the full control effect; nearly all actives have a fitted effect of over 60% in size
Target sequence (P51450 whole entry, looked up, the tested form may be a part): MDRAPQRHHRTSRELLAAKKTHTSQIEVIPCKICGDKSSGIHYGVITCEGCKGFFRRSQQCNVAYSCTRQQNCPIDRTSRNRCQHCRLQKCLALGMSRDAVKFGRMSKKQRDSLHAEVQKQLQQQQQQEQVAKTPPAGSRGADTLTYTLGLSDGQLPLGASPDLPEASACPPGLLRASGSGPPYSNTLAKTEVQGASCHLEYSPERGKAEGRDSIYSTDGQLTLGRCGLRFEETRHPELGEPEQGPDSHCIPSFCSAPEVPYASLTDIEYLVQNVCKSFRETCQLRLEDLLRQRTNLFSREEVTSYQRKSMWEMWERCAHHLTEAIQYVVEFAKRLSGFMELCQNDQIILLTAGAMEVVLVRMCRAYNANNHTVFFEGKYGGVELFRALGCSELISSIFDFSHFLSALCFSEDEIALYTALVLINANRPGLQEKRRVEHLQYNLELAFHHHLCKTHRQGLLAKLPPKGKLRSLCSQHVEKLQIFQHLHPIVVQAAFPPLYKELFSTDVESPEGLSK
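Stable Schneider cell line, Gal4 DNA-binding domain fused to ROR gamma, UAS-luciferase. Cmpd 1 hr RT → CuSO4 700 uM final → 20 hr RT → luciferase reagent 10 min → luminescence.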
IL-1B inflam inh – qHTS for Inhibitors of Inflammasome Signaling: IL-1-beta AlphaLISA Primary Screen | THP-1 LPS/ATP IL-1B secretion, AlphaLISA, 16 h; active compounds read low | activity change, % at 57.5 µM | hit rate 4.7% among 360,000; in the data active means activity change below about -50%; inconclusive means mostly about -30% to -49%; further: on the % scale 0 is the no-effect control and ±100 the full control effect
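THP-1 cells pretreated 1 hr with compounds (up to 57.5 uM final), then stimulated with LPS (250 ng/mL final) plus ATP (1.25 mM final); secreted IL-1B measured by AlphaLISA after 16 hr, decreased signal indicating inhibition.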
VP16 counter – VP16 counterscreen qHTS for inhibitors of ROR gamma transcriptional activity; AID 2546, 2010; hit rate 3.5% among 310,000; Drosophila S2 Gal4-VP16 UAS-luciferase, luminescence, 20 h; Potency, µM (highest dose often 53.6 µM), for inactives: at the highest dose activity, negative = inhibition, most hits filed as inhibitors;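 further: Gal4-VP16 expression switched on by copper sulfate through the metallothionein promoter; potency means the concentration at half of the fitted maximal effect; on the % scale 0 is the no-effect control and ±100 the full control effect; nearly all actives have a fitted effect of over 50% in size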
MCF10A rereplic – A quantitative high throughput screen for small molecules that induce DNA re-replication in MCF 10a normal breast cells. MCF 10A DNA re-replication, Hoechst nuclear intensity, 48 h. Potency, µM (top dose mostly 46.1 µM), for the others: at the top dose activity, positive = re-replication, usual class: activators. hit rate 2.9% among 350,000; further: potency means the concentration at half of the fitted maximal effect; % of control where 0% means no effect; nearly all actives have a fitted effect of over 50% in size
SW480 rereplic – A quantitative high throughput screen for small molecules that induce DNA re-replication in SW480 colon adenocarcinoma cells; SW480 DNA re-replication, Hoechst DNA content imaging, 48 h; Potency, µM (doses to about 46.1 µM), inactives show top-dose re-replication activation, actives largely listed as activators; hit rate 1.8% among 340,000; further: potency means the concentration at half of the fitted maximal effect; % of control where 0% means no effect; nearly all actives have a fitted effect of over 55% in size
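Cells (250 per well) received 23 nL compound or DMSO by pin tool and were kept 48 hr at 37 C, 5% CO2. Nuclei were then stained with Hoechst for 40 min and scanned for DNA content.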
* = called active by the depositor; i = inactive; u = inconclusive; x = not tested or not shown; ! = not confirmed by another sample; [ ] = dose if it differs, or a comment. Unless noted, the call rests on the fitted dose curve; in most records, active means well fitted curve in the direction sought with a large enough effect; inconclusive means small, poorly fitted or top-dose-only effect, or another doubt; inactive means no such curve, though single readings can be large; an effect the other way counts as inactive or inconclusive.

SMILES	RORg inh	IL-1B inflam inh	VP16 counter	MCF10A rereplic	SW480 rereplic
O=S1(=O)OC(c2ccc(O)cc2)(c2ccc(O)cc2)c2ccccc21	-6%[10 µM]	x	-21%	5%	-5%
COCCCNC(=S)NC1CCCCC1	11µM*	i	u	-3%	-1%
COc1cc(/C=C/C(=O)/C=C(O)/C=C/c2ccc(O)c(OC)c2)ccc1O	16µM*!	-88*	u	33µM*	30µM*
COCCN(CCOC)S(=O)(=O)c1ccc(C(=O)Nc2nnc(C)o2)cc1	10µM*	28	u	-7%	-1%
CN1CCN(c2nc(Nc3cccc(C(F)(F)F)c3)nc(N3CCOCC3)n2)CC1	-33%	-59*	-5%	12%	u
CCn1c(C(=O)N2CCCC(C(=O)O)C2)cc2sccc21 (stereo not given)	34%	8	3%	2%	9%
CCC(NC(=O)CCl)c1ccc(C)cc1 (stereo not given)	30%	-93*	2%	11%	16%
CN(C)C(=O)c1c(NC(=O)c2ccccc2)sc2c1CCC2	-4%	7	11%	-2%	-1%
CCCC(=O)N1CCCC1(C)C(=O)Nc1cc(C)ccc1C (stereo not given)	x	28	x	x	x
Fc1ccc(CCNC(=S)Nc2ccc(F)cc2)cc1	1µM*	2	0.89µM*	15%	-6%
Cc1cccc(-n2c(C)cc(/C=N/n3cnnc3)c2C)c1	u	-12	20µM*	u	8%
COc1cc(/C=N/NC(=O)C2C3CCCCC32C)cc(Br)c1O (stereo not given)	7.1µM*	12	5µM*	-2%	-1%
CC(C)OCCCNc1nc(-c2ccccc2)nc2ccccc12	x	0	x	-1%	u
CCOc1cc(/C=N/NC(=O)c2ccc(CN3CCOCC3)cc2)ccc1OC	-9%	0	0%	-1%	u
C/C(=N\OC(=O)Nc1ccc(Cl)cc1)c1ccc(F)c(F)c1	20%	-87*	4%	u	-7%
O=C(COC(=O)c1cnccn1)c1ccc(Cl)c([N+](=O)[O-])c1	-10%	-60*	-19%	u	u
NC1=C(Br)C(=O)c2ncccc2C1=O	x	-98*	x	0.52µM*	8.2µM*
CC1(C)Cc2c(C#N)c(NCCO)nc(-c3ccco3)c2CO1	-6%	x	5%	23µM*	18µM*
CCOc1ccc(C2Nc3ccc4ccccc4c3-c3c2c(=O)oc2ccccc32)cc1 (stereo not given)	40%	-55*	-4%	5.2µM*	u
O=C(NCc1ccccc1Cl)c1csc([C@@H]2O[C@H](CO)[C@H](O)[C@H](O)[C@H]2O)n1	x	0	x	x	x
CN(C)c1ccc(C(C(=O)NC2CCCC2)N(C(=O)c2csnn2)C2CC2)cc1 (stereo not given)	-4%	-4	4%	-6%	-10%
Cc1cc(/C=C(\C#N)c2nc3ccccc3[nH]2)c(C)n1C	-34%	-2	-29%	9%	u
N#CC(C#N)=C1C=CC=CN1/C(=C\c1ccccc1Cl)C(=O)c1ccccc1	6.3µM*	-73*	3.2µM*	6.5µM*	9.2µM*
Cn1c2ccccc2c2cc(/C=N/NC(=O)c3ccccc3F)ccc21	u	-2	u	u	u
C#CCN(CC(=O)OCC)S(=O)(=O)CCNC1CC1	x	23	x	x	x
Cc1ccc(OCc2nc(C#N)c(NCc3ccco3)o2)cc1	14%	-54*	-6%	7%	2%
COc1ccc(Cn2cc(CN3CC(N4CCCC4)CS3(=O)=O)nn2)cc1 (stereo not given)	x	-5	x	x	x
CC(C)(CNC(=O)c1ccc([N+](=O)[O-])c(Cl)c1)CNC(=O)c1ccc([N+](=O)[O-])c(Cl)c1	u	-113*	5µM*	u	u
COc1ccc2c(c1)CCO[C@]21O[C@H](CCO)C[C@H](O)[C@H]1O	x	-7	x	x	x
CNc1nc(SCc2ccc(C)cc2)nc2c1CCCC2	u	-10	u	15µM*	-1%
